CYP2C19 inhib: inhibitors of human CYP2C19 | P33261 | inhibition, % at 5 µM | CYP2C19 Supersomes, luciferin-H EGE luminescence, 30 min | actives 21% (n = 96,000);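 active = CYP2C19 inhibition above a set limit at 5 µM in the primary screen, cut at about 50% in these data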;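 also: plate controls were negative control wells for no effect and 2.5 mM tranylcypromine positive control for full effect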
CD11b adhes inh: inhibitors of human CD11b/CD18 binding to fibrinogen | K562 CD11b/CD18 adhesion to fibrinogen, ATPlite luminescence; Mn2+ added to activate the integrin | inhibition, % at 10 µM | actives 0.54% (n = 93,000);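 active = primary inhibition of 50% or more at 10 µM, then 40% or more on retest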
CD11b adhes enh: CD11b/CD18-fibrinogen binding enhancement | P05107+P11215 | actives 0.07% (n = 93,000) | activation, % at 10 µM | AID 1499 | K562 CD11b/CD18 adhesion to fibrinogen, ATPlite luminescence;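 active = 10 µM primary screen giving 50% or more activity, confirmed by 40% or more on retest at that dose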
CYP2C9 inhib: blocks human cytochrome P450 2C9. CYP2C9 Supersomes, luciferin-H conversion, luminescence. inhibition, % at 5 µM. actives 20% (n = 96,000). AID 777;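 active = blocking of liver enzyme CYP2C9 beyond about 50% at 5 µM, limit read from the data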
Target sequence (P11712 whole entry, looked up): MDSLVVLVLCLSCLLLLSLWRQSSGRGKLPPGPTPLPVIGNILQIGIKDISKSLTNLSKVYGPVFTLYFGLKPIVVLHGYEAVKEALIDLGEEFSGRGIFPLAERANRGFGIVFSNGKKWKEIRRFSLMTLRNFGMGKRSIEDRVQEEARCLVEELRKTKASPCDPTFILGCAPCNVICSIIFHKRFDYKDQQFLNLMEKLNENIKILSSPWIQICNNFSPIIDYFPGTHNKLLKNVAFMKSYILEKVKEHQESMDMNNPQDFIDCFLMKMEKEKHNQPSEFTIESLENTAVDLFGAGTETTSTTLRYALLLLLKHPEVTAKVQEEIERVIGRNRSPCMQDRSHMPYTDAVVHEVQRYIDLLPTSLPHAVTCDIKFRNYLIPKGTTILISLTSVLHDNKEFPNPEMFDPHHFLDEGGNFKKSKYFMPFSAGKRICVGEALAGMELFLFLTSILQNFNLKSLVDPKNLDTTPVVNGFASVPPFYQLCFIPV
CYP2C19 act: cytochrome P450 2C19 (human) activation; P33261; recombinant CYP2C19, luciferin-H EGE luminescence; hits give high values; 0 = fully inhibited enzyme, 1 = untreated enzyme; activation factor at 5 µM; 96,000 tested, under 10 active; AID 1025;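 active = activation factor of at least 2 at 5 µM in the primary screen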;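 also: 0 = wells with 2.5 mM tranylcypromine and 1 = vehicle-only wells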
CYP2C9 act: activators of human CYP2C9; P11712; recombinant CYP2C9, luciferin-H conversion, luminescence; hits give high values; factor 1 = untreated enzyme, 0 = blocked; activation factor at 5 µM; actives 1.4% (n = 96,000);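 active = activation factor of 2 or more for CYP2C9 at a 5 µM dose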;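 also: 0 = sulfaphenazole-blocked wells and 1 = vehicle-only wells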
* marks the source's active call; other numbers are inactive results; / = no result shown. In the library only some 28% were active in any assay of this set; here they are far more common.

SMILES	CYP2C19 inhib	CD11b adhes inh	CD11b adhes enh	CYP2C9 inhib	CYP2C19 act	CYP2C9 act
CCn1c(SCc2ccccc2)nnc1C1CCN(S(=O)(=O)c2ccc(OC)cc2)CC1	20	/	/	-105	0.8	2*
CCn1c(SCC(=O)NC2CCCCC2)nnc1-c1cc2cccc(OC)c2o1	43	/	/	-55	0.6	1.5
O=C(N/C(=C/c1ccco1)C(=O)N1CCCCC1)c1cccs1	-20	-11	1	-23	1.2	1.2
CC1(C)Cc2noc(N)c2C(C)(C)N1OC(=O)c1scc2c1OCCO2	51*	-9	-1	29	0.5	0.7
Cc1ccccc1Cn1c(Cc2ccccc2)nc2ccccc21	37	/	/	25	0.6	0.8
O=C1CCC([N+](=O)[O-])C(c2ccc(Cl)cc2)N1 (configuration not stated)	-5	11	3	-6	1	1.1
COc1cc2c(C(=O)NC3CCCCCC3)cn(C)c(=O)c2cc1OC	4	/	/	14	1	0.9
CCn1c(COc2ccc3c(c2)OCO3)nnc1SCC(=O)c1ccc(Cl)cc1	-10	3	-3	51*	1.1	0.5
COc1ccc(CN(Cc2cccnc2)S(=O)(=O)c2ccc(-n3cnnn3)c(C)c2)cc1OC	80*	-8	5	94*	0.2	0.1
Cc1ccc(C(=C2C3C=CC2C2C(=O)NC(=O)C32)c2ccc(C)cc2)cc1 (configuration not stated)	18	-1	-4	3	0.8	1
Cc1csc(SCC(=O)Nc2nc3ccccc3s2)n1	92*	5	-3	94*	0.1	0.1
CCOC(=O)CN(C(=O)CSc1nnc(CNc2ccc(F)cc2)n1CC)c1ccc(F)cc1	15	8	-6	-15	0.8	1.1
COC(=O)CCC(=O)N1CCc2cc(S(=O)(=O)N3CCc4ccccc43)ccc21	12	10	-2	15	0.9	0.8
CC1=C(C)CC(C(=O)Nc2cccc(Cl)c2)C(C(=O)O)C1 (configuration not stated)	-5	-19	-1	50*	1.1	0.5
Cc1ccc(OCc2nnc(SCC(=O)c3ccccc3)n2Cc2ccco2)cc1	97*	0	-5	95*	0	0
CCCN1C(=O)/C(=C/c2ccco2)SC1=Nc1ccc(OC)cc1	10	4	5	28	0.9	0.7
COC(=O)c1ccc(C)c(NC(=O)c2c(-c3ccccc3)noc2C)c1	69*	-9	-3	39	0.3	0.6
CCOC(=O)c1c(C)[nH]c(C)c1C(=O)COC(=O)c1cccc(S(=O)(=O)NC)c1	100*	-16	99	4	0	1
Cc1ccccc1N(CC(=O)Nc1ccc(F)cc1)S(C)(=O)=O	89*	7	2	45	0.1	0.6
CN(C)S(=O)(=O)N1CCN(c2ccccc2Cl)CC1	92*	5	1	81*	0.1	0.2
CC(C)[C@H](NC(=O)Nc1ccccc1F)C(=O)O	-18	12	-1	-14	1.2	1.1
Cc1c(Cl)cccc1-c1ccc(/C=N/n2cnnc2)o1	88*	-6	0	71*	0.1	0.3
COC(=O)c1cc(Br)c(=O)n(CCN2CCOCC2)c1	8	-34	-2	10	0.9	0.9
N#Cc1nc(COc2ccc(Cl)cc2Cl)oc1N1CCOCC1	70*	-12	0	44	0.3	0.6
O=C(CSc1nnc(COc2ccccc2)n1Cc1ccco1)c1ccc(F)cc1	7	15	-2	25	0.9	0.8
SMILES	CYP2C19 inhib	CD11b adhes inh	CD11b adhes enh	CYP2C9 inhib	CYP2C19 act	CYP2C9 act
Cc1ccc(C(=O)Nc2ccc3c(c2)OCCO3)o1	46	9	-5	25	0.5	0.8
CCN(c1ccc(NC(=O)CSc2nnc3nc(C)cc(C)n23)cc1)C(C)C	10	-5	2	11	0.9	0.9
O=C(Nc1ccc2c(c1)OCCO2)C1CCCN(S(=O)(=O)c2cccnc2)C1 (configuration not stated)	-1	-1	-1	7	1	0.9
CCCCCCOC(=O)Cc1c(C)nc(-c2ccccc2)[nH]c1=O	22	/	/	-2	0.8	1
CCC(=O)OCc1cc2cccc(C)c2[nH]c1=O	53*	-5	2	5	0.5	1
COc1cccc(C(=O)Cn2c(N3CCCCC3)nc3c2c(=O)n(C)c(=O)n3C)c1	21	-7	-1	27	0.8	0.7
COc1ccc(OC)c(N(CC(=O)Nc2ccccc2C(=O)NCc2ccco2)S(C)(=O)=O)c1	90*	8	0	91*	0.1	0.1
Cc1noc(C)c1CSc1nnc2ccccn12	22	13	0	10	0.8	0.9
Cc1cc(N2C(=O)C(=O)/C(=C(/O)c3ccccc3)C2c2cccs2)no1 (configuration not stated)	0	-10	2	71*	1	0.3
COc1ccc(C(=O)c2oc3ccccc3c2N)cc1	69*	-9	22	28	0.3	0.7
Nc1ccc(CCc2nc3ccccc3o2)cc1	96*	-6	0	76*	0	0.2
CCN(C(=O)c1sc(N)c(C#N)c1C)C1CCCCC1	59*	-17	1	-5	0.4	1.1
O=C(Nc1ccc(N2CCOCC2)cc1)C1CC1	3	-27	2	-6	1	1.1
CC(=O)Nc1ccccc1NS(=O)(=O)c1ccc(Cl)cc1	91*	9	-3	45	0.1	0.6
COc1ccc(/C=N/NC(=O)c2cc(-c3ccccc3OC)nc3ccccc23)cc1COC(C)=O	44	-3	-3	72*	0.6	0.3
c1ccc(CSc2nnc(-c3c[nH]c4ccccc34)o2)cc1	-10	5	3	0	1.1	1
COc1ccc(C(=S)N2CCN(C)CC2)cc1Br	51*	-2	-3	-247	0.5	3.5*
O=C(COC(=O)c1c[nH]c(=O)[nH]c1=O)NCc1ccccc1	-18	4	-5	4	1.2	1
O=C1NC(=O)/C(=C\c2ccc(Oc3ccc([N+](=O)[O-])cn3)cc2)S1	/	56	-1	/	/	/
O=c1oc2cc(Br)ccc2n1CSC1=NCCS1	23	1	1	3	0.8	1
CN(C)c1ccc(NC(=O)/C=C/c2c(Cl)cccc2Cl)cc1	/	1	-4	/	/	/
Cc1ccccc1NC(=O)Cc1cn(C)c2ccccc12	45	1	-4	-196	0.6	3*

Bioassay records deposited in PubChem by Sanford-Burnham Center for Chemical Genomics.
